5 compounds from PubChem BioAssay can be followed below.

The nature of experiment [1]: compounds binding Alexa647 anti-His antibody – biochemical, small-molecule microarray, 635 nm fluorescence, artefact control for SMM control protein annotation, primary screen (AID 1128).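 Note: score merges feature fluorescence with signal-to-noise for each printed compound spot.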 Conditions: higher = more signal.
Experiment [2] has as its system Human papillomavirus type 1a E7 protein (residues 1-88). The experiment can be described thus: HPV1a E7 small-molecule binders, primary screen, biochemical, small-molecule microarray, residues 1-88, 635 nm (AID 1129). The conditions noted are these: small-molecule microarray binding, fluorescence 635 nm; higher = more signal.
Experiment [3] deals with Focal adhesion kinase 1 (Homo sapiens) (UniProt Q05397). The experiment can be described thus: PTK2 protein binding on printed compound slides – biochemical, small-molecule microarray, 635/667 nm fluorescence, BSA, DTT, primary screen (AID 1130).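 Note: composite of spot emission at 667 nm and signal to noise over triplicate slides.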 Conditions: 635 nm fluorescence, higher = more signal.
Sequence of Focal adhesion kinase 1 (Homo sapiens) (Q05397 whole entry, looked up): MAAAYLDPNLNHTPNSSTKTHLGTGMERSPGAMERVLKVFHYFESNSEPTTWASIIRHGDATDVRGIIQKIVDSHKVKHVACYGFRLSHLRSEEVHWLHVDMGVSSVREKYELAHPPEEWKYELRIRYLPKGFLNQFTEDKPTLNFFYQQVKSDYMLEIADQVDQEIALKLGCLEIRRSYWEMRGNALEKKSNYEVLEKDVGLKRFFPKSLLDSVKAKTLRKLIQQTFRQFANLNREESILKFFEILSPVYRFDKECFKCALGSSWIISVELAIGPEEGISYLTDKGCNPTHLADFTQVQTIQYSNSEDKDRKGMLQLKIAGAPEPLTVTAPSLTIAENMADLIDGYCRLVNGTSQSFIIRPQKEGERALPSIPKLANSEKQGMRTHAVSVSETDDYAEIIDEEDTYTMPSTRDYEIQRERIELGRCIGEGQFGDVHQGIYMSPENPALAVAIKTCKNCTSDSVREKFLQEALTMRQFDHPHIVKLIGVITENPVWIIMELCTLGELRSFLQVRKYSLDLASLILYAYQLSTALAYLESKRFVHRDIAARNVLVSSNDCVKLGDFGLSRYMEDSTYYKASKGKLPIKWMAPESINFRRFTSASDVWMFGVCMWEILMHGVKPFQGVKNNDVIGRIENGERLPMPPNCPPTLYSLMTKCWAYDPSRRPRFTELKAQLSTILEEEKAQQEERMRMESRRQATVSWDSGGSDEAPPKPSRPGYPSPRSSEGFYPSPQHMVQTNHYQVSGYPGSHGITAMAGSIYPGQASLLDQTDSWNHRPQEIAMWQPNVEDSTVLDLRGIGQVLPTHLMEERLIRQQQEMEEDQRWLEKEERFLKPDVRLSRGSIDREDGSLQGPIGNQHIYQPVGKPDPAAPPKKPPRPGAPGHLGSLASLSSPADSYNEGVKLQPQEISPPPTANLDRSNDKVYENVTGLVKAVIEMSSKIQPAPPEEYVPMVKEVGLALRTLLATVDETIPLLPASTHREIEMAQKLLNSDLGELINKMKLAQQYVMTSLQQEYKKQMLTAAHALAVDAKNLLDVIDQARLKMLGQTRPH
For experiment [4], the system named is Fibrinogen (Alexa647-labelled). The experiment can be described thus: Alexa647-fibrinogen binding to printed small molecules – biochemical, small-molecule microarray, 635/667 nm fluorescence, artefact control for SMM control-protein annotation, profiling panel (AID 1131).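 Note: z-score merges 667 nm fluorescence with per-spot signal-to-noise over triplicate slides.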 Conditions: fibrinogen-A647 binding fluorescence, higher = more signal.
Experiment [5] concerns the target Follistatin (Homo sapiens) (UniProt P19883). The experiment can be described thus: FST protein binding to printed compounds – biochemical, small-molecule microarray, 635/667 nm fluorescence, primary screen (AID 1132). Conditions: 635 nm fluorescence, higher = more signal.
Experiment [6] concerns the target Fibroblast growth factor 2 (Homo sapiens) (UniProt P09038). The experiment can be described thus: basic fibroblast growth factor binding to printed compounds – biochemical, small-molecule microarray, 635/667 nm fluorescence, primary screen (AID 1133). Conditions: FGF2, fluorescence 635/667, higher = more signal.
Experiment [7] can be described thus: JC-1 mitochondrial potential readout, lung cancer cells – cell-based, A549, JC-1 fluorescence, basal, 24 h, 100 nL, profiling panel (AID 1138).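 Note: A549 lung adenocarcinoma cells under basal conditions with no added stimulus; test concentration not given here.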 Conditions: higher = more signal.
Another experiment concerns Lefty1. The experiment can be described thus: Lefty1 protein binding to printed compounds – biochemical, small-molecule microarray, 635/667 nm fluorescence, primary screen (AID 1139). The conditions noted are these: fluorescence 635/667, higher = more signal.
The test system of experiment [8] is wheat germ agglutinin (Triticum aestivum), Alexa647-labelled. Kind of experiment: Alexa647-WGA lectin binding to printed small molecules – biochemical, small-molecule microarray, 635/667 nm fluorescence, artefact control for SMM control-protein annotation, profiling panel (AID 1140).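 Note: score merges 667 nm feature emission with signal to noise over triplicate slides.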 The conditions noted are these: WGA-A647 binding, 635 nm fluorescence, higher = more signal.

Experiment [9] deals with Luciferin 4-monooxygenase (Photinus pyralis) (UniProt P08659). The experiment can be described thus: inhibition of purified Photinus pyralis luciferase – biochemical, luminescence, purified enzyme, 2006 set, primary screen (AID 1141).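 Note: cell-free assay with purified firefly luciferase at 100 ng per well in PBS; test concentration not given here.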 Conditions: purified firefly luciferase, SteadyGlo luminescence, 30 min; higher = more signal, called active from +8 up or from −8 down.
Sequence of Luciferin 4-monooxygenase (Photinus pyralis) (P08659 whole entry, looked up): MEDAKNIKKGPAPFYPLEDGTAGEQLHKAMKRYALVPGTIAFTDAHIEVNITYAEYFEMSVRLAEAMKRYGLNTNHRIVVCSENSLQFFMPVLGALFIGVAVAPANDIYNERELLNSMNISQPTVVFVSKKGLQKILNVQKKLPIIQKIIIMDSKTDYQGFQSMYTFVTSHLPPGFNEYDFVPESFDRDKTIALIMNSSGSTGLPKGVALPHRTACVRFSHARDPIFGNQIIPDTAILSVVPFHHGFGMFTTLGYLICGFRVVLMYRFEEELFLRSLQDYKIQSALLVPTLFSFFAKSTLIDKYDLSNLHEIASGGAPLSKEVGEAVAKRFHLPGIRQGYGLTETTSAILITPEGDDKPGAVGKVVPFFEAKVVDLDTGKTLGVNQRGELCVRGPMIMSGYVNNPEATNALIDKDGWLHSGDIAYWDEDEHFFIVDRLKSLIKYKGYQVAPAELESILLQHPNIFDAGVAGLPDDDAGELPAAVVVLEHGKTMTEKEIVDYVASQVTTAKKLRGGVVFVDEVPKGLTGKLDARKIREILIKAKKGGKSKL
For experiment [10], the system named is Wnt5a (protein binding on small-molecule microarray). The experiment can be described thus: small molecules binding Wnt5a protein – biophysical, small-molecule microarray, 635/667 nm fluorescence, primary screen (AID 1142).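 Note: fluorescence read at 667 nm with signal to noise per printed feature.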 Conditions: 635 nm fluorescence, higher = more signal.
Experiment [11] in a line: ATP-based viability of Huh7 replicon cells – cell-based, CellTiter-Glo luminescence, basal, 48 h, cytotoxicity control for HCV replication inhibitor project, primary screen (AID 1143).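 Note: Huh7 hepatoma cells carrying a hepatitis C replication reporter with no stimulus; test concentration not given here.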 Conditions: higher = more signal, called active from +8 up or from −8 down.
Experiment [12] is described as follows: Pseudomonas biofilm growth suppression – PAO1 strain, BacTiter-Glo luminescence, LB-PBS, primary screen (AID 1144). The conditions noted are these: P. aeruginosa PAO1 biofilm, 12 h, higher = more signal.
A short description of experiment [13]: basal CRE-LacZ reporter activity in PC12 – cell-based, unstimulated, primary screen (AID 1145). The conditions noted are these: no forskolin, luminescence, 4.5 h, higher = more signal, called active from +8 up or from −8 down.
Experiment [14] in a line: forskolin-driven CRE-LacZ activity in PC12 – cell-based, CRE-LacZ reporter, forskolin-stimulated, primary screen (AID 1146).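 Note: PC12 cells with 6xCRE LacZ reporter stimulated by forskolin 10 µM; beta-galactosidase reporter signal reflecting CREB driven transcription.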 The conditions noted are these: luminescence, 4.5 h, higher = more signal, called active from +8 up or from −8 down.
Experiment [15] deals with Streptavidin (Streptomyces avidinii) (UniProt P22629). Kind of experiment: compounds binding control protein streptavidin – biophysical, small-molecule microarray, 635/667 nm fluorescence, artefact control for SMM compound annotation, primary screen (AID 1147).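 Note: signal reflects streptavidin binding to arrayed compounds as a control protein.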 The conditions noted are these: higher = more signal.
Sequence of Streptavidin (Streptomyces avidinii) (P22629 whole entry, looked up): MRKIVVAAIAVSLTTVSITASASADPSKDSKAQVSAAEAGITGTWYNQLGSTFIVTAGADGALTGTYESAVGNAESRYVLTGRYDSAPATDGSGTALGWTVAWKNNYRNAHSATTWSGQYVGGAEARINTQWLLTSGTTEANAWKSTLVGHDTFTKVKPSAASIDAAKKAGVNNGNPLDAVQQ
A short description of experiment [16]: probe aInhba binding on compound microarray – biochemical, small-molecule microarray, 635/667 nm fluorescence, primary screen (AID 1148).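 Note: score merges 667nm spot fluorescence with signal-to-noise for antibody binding to printed compounds.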 Conditions: higher = more signal.
Experiment [17] deals with Torsin-1A (Homo sapiens) (UniProt O14656). Kind of experiment: TOR1A wild-type binding on microarray – cell lysate, small-molecule microarray, lysate, 635/667 nm, primary screen (AID 1149). Conditions: COS7 hTOR1A-WT lysate, 635 nm fluorescence, higher = more signal.
Sequence of Torsin-1A (Homo sapiens) (O14656 whole entry, looked up): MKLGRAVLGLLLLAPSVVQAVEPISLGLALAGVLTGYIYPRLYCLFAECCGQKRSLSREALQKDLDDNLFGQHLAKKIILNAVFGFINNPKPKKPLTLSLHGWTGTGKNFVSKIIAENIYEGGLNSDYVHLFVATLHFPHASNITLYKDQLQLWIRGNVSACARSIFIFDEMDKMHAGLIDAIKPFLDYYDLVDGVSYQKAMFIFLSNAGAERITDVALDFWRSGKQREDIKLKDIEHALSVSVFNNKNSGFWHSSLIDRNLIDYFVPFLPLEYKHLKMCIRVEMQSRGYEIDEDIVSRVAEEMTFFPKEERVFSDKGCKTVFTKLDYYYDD
The target is the same in experiment [18]. Kind of experiment: torsin A mutant lysate binding on microarrays – cell lysate, small-molecule microarray, COS7 lysate, 635/667 nm fluorescence, primary screen (AID 1150).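 Note: score pools 667 nm emission and signal to noise measuring lysate protein binding.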 The conditions noted are these: COS7 hTOR1A mutant lysate, 635 nm fluorescence, higher = more signal.
For experiment [19], the system named is Sonic hedgehog protein (Shh). Kind of experiment: Sonic hedgehog microarray binding compounds – biochemical, small-molecule microarray, 635/667 nm fluorescence, primary screen (AID 1151).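 Note: Shh protein binding to compounds spotted on small-molecule microarray slides; score combines spot fluorescence intensity with signal-to-noise across triplicate slides.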 The conditions noted are these: 635 nm fluorescence, higher = more signal.

The structures appear in SMILES notation. The source made the active and inactive calls. Unless noted, the rule behind the calls is not given here.

Sequence of Follistatin (Homo sapiens) (P19883 whole entry, looked up): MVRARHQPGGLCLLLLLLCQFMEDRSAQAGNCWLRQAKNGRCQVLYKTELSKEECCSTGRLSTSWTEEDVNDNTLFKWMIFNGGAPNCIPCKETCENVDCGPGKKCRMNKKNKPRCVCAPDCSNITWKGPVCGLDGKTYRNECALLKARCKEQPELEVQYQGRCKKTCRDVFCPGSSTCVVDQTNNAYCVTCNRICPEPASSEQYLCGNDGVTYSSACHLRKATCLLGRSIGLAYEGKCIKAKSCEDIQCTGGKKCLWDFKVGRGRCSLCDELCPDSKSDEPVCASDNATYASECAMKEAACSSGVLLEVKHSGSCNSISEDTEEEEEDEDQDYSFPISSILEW
Sequence of Fibroblast growth factor 2 (Homo sapiens) (P09038 whole entry, looked up): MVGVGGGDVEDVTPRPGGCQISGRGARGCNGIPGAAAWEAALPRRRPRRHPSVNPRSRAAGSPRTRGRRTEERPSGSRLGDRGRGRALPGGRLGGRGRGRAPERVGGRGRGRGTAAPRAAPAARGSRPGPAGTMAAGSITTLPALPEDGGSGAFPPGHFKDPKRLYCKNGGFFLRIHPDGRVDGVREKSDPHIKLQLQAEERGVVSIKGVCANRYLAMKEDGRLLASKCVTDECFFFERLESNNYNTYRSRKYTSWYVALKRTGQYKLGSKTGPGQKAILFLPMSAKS

In the case of `C=C(/C=C/CNS(=O)(=O)c1ccc(C)cc1)[C@H](O)[C@H]1CCCN1S(=O)(=O)c1ccccc1[N+](=O)[O-]`, the composite z-score in [1] is -0.394; in experiment [2] it was 0.237; in experiment [3], 0.0627; in experiment [4] it was 0.53; in experiment [5], 0.933; in experiment [6] it was 0.891. The composite z-score was 0.887 with Lefty1; 0.299 in experiment [8]; 0.118 in experiment [10]; 0.337 in experiment [15]; -0.0791 in experiment [16]; 0.361 in the experiment with Torsin-1A (Homo sapiens) [17]. The composite z-score in the experiment with Torsin-1A (Homo sapiens) [18] is 0.388; in experiment [19] it was 0.758. For the same compound, the z-score in experiment [7] is 0.381; in experiment [9] it was -0.83 (inactive); in experiment [11], -1.58 (inactive); in experiment [12], 1.01 (inactive); in [13], 6.84 (inactive); in experiment [14], -1.17 (inactive).

As to `COc1cc2c(cc1O)C(C)N(Cc1cc3c(cc1Br)OCO3)CC2` (stereo not given), the composite z-score in experiment [1] is -0.408; in experiment [2] it was -1.4; in experiment [3] it was -0.618; in experiment [4], -1.01; in experiment [5], -0.381; in experiment [6], -0.437. Further, the composite z-score is -0.46 in the experiment with Lefty1; -0.55 in experiment [8]; -0.131 in [10]; -0.679 in experiment [15]; -0.157 in experiment [16]; -1.12 in the experiment with Torsin-1A (Homo sapiens) [17]. Also, the composite z-score is -0.829 in the experiment with Torsin-1A (Homo sapiens) [18] and -0.836 in experiment [19]. Further, the z-score in experiment [7] is -0.472; in experiment [9], -0.499 (inactive); in [11] it was -3.33 (inactive); in experiment [12], 0.3 (inactive); in experiment [13] it was 1.27 (inactive); in [14] it was 0.861 (inactive).

`COc1cc2c(cc1OC)CN(C(=O)[C@H]1[C@@H]3C(=O)O[C@@H](c4ccccc4)[C@@H](c4ccccc4)N3[C@@H](c3ccc(OCCO)cc3)[C@]13C(=O)Nc1ccc(C#CCCO)cc13)CC2`: the composite z-score in experiment [1] came to 1.43; in experiment [2], 1.22; in experiment [3], 0.541; in experiment [4], 0.939; in experiment [5], 1.35; in experiment [6], 0.742. Also, the composite z-score came to 1.14 in the experiment with Lefty1; 1.01 in experiment [8]; 0.455 in [10]; 1.31 in experiment [15]; 0.659 in experiment [16]; 0.272 with Torsin-1A (Homo sapiens) [17]. The composite z-score with Torsin-1A (Homo sapiens) [18] came out at 0.764; in [19], 1.62. Further, the z-score in [7] is -0.96; in experiment [9] it was 0.268 (inactive); in experiment [11], 0.0229 (inactive); in [12], -0.0983 (inactive); in experiment [13], -0.61 (inactive); in [14] it was -0.48 (inactive).

On to `O=C1O[C@@H](c2ccccc2)[C@@H](c2ccccc2)N2[C@@H](c3ccc(O)cc3)[C@]3(C(=O)Nc4ccc(C#CC5=CCCCC5)cc43)[C@@H](C(=O)N3CCN(c4ncccn4)CC3)[C@H]12`, for which the composite z-score in experiment [1] was determined as 0.567; in [2] it was 1.19; in experiment [3], 1.24; in [4], 0.811; in [5] it was 1.22; in experiment [6] it was 1.1. Further, the composite z-score in the experiment on Lefty1 amounted to 0.68; in experiment [8], 0.262; in experiment [10], 0.326; in [15], 0.448; in [16] it was 0.0633; with Torsin-1A (Homo sapiens) [17], 0.6. The composite z-score in the experiment with Torsin-1A (Homo sapiens) [18] came out at 0.836; in [19] it was 1.21. Further, the z-score was -0.367 in [7]; 0.745 (inactive) in experiment [9]; -3.76 (inactive) in [11]; -1.07 (inactive) in experiment [12]; -1.14 (inactive) in [13]; -0.286 (inactive) in [14].

With `COC(=O)c1c(CC[C@@H](CO)NC(=O)N[C@H](Cn2cc(-c3ccccc3C)nn2)C(C)C)oc(C(C)=O)c1C(=O)OC`, the composite z-score was 0.0233 in experiment [1]; -0.0523 in experiment [2]; 0.14 in experiment [3]; 0.335 in [4]; -0.505 in [5]; -0.37 in [6]. In addition, the composite z-score with Lefty1 is -0.0683; in experiment [8], 0.567; in experiment [10], -0.338; in [15], -0.0581; in experiment [16], -0.003; with Torsin-1A (Homo sapiens) [17], -0.123. Besides, the composite z-score in the experiment with Torsin-1A (Homo sapiens) [18] was -0.171; in [19], -0.272. The z-score is -0.704 in experiment [7]; 0.379 (inactive) in experiment [9]; -2.66 (inactive) in experiment [11]; -0.673 (inactive) in experiment [12]; 1.5 (inactive) in experiment [13]; -0.644 (inactive) in experiment [14].
